For 40 compounds, inhibition results are on record in PubChem BioAssay.

A number with no mark means an inactive call. Rule as the data show it: active = inhibition above about 31%; inactive = the rest.

This test in a line: yeast transport mutant growth inhibition pilot in 384-well plates, post-Golgi transport modulator project (AID 636). The following applies: absorbance 615 nm, about 18 h, stronger effect = higher value.
The term inhibition denotes the relative decrease from the control value, in per cent. For the compound `CCOC(=O)C1CCN(c2c(NC3CCCCCCC3)c(=O)c2=O)CC1`, the inhibition was 0.64%.

Turning to `Cc1nc(NC2=NCN(CCN3CCOCC3)CN2)nc2c(C)cccc12`, the inhibition is -2.11%.

For the compound `CCN(CC)C(=O)c1sc2nc(-c3cccs3)cc(-c3cccs3)c2c1N`, the inhibition is -4.67%.

On to `O=C(O)C1CCCN1c1ncnc2c1oc1ccccc12` (stereo not given), for which the inhibition was -0.4%.

Regarding `CCOc1cccc(Oc2ccc(C(F)(F)F)cn2)c1`, the inhibition is -7.33%.

With `CCOC(=O)N1CCN(Cc2ccccc2F)CC1`, the inhibition is -7.33%.

Turning to `CCCS(=O)(=O)C(=C1Nc2ccccc2N1)S(=O)(=O)CCC`, the inhibition was -5.68%.

`O=C(NCCSCc1ccco1)Nc1cccc(Cl)c1`: the inhibition was -5.33%.

Consider `O=C1C2C3C=CC(C3=C3CCCCC3)C2C(=O)N1c1ccccc1` (stereo not given), for which the inhibition was -3.12%.

As to `OC1(c2cccc(C(F)(F)F)c2)CCNCC1`, the inhibition was -8.53%.

On to `CCOc1ccc2[nH]cc(C(=O)N3CCN(CC)CC3)c(=O)c2c1`, for which the inhibition was 2.67%.

`O=C(NC1CCCCCC1)C1CCCN(S(=O)(=O)c2cccs2)C1` (stereo not given): the inhibition was -0.92%.

For `O=C(CSc1nnnn1C1CCCC1)N1CCN(C(=O)c2ccco2)CC1`, the inhibition was -3.11%.

For `O=S(=O)(c1ccc(S(=O)(=O)N(Cc2ccco2)Cc2ccccc2Cl)cc1)N1CCCC1`, the inhibition was -5.54%.

On to `CN(C)S(=O)(=O)c1ccc(S(=O)(=O)N(Cc2ccco2)Cc2ccccc2Cl)cc1`, for which the inhibition was -9.18%.

With `O=C(Nc1cccc2ncccc12)c1ccc2c(c1)OCCO2`, the inhibition was -1.17%.

Take `Cc1cc(C)n(C(=O)CCCCCC(=O)n2nc(C)cc2C)n1`: the inhibition was -9.32%.

Take `O=c1c[n+]([O-])c2ccccc2n1OCc1ccccn1`: the inhibition was -2.11%.

Turning to `O=C(CN(c1ccccc1)S(=O)(=O)c1ccccc1)N1CCN(Cc2ccc3c(c2)OCO3)CC1`, the inhibition is -6%.

Turning to `N#CC(C(=O)Nc1ccc(Cl)c(Cl)c1)=C1Nc2ccccc2N1`, the inhibition was -0.66%.

Turning to `CCCc1cc(=O)n2[nH]cnc2n1`, the inhibition is -6.22%.

Take `COc1ccc(-c2noc(-c3ccccc3C(=O)Nc3cccnc3)n2)cc1`: the inhibition was -1.17%.

For the compound `COc1ccccc1-n1c(SCC(=O)Nc2ccc3c(c2)OCO3)nc2c(c1=O)SCC2`, the inhibition was -0.55%.

Regarding `N#CC1=C(N)N(c2ccccc2)C(c2ccco2)C1(C#N)C#N` (stereo not given), the inhibition was -6.53%.

As to `O=C(N1CCN(c2ccccc2F)CC1)C12CC3CC(CC(C3)C1)C2`, the inhibition was -5.6%.

`COc1ccc(C2C(C(C)=O)=C(O)C(=O)N2C)c(OC)c1` (stereo not given): the inhibition is 1.3%.

For the compound `O=C(CN1C(=O)CCSc2ccccc21)Nc1ccc2c(c1)OCO2`, the inhibition was -2.5%.

On to `COc1cccc(C(=O)Nc2ccc(NC(C)=O)cn2)c1`, for which the inhibition is -5.27%.

`COC(=O)c1cc(Oc2ccc(C(=O)OC)cc2N)cc(C(=O)OC)c1`: the inhibition is -1.32%.

Take `CCOC(=O)c1sc2nc(SCC#N)n(CCCN3CCCC3=O)c(=O)c2c1C`: the inhibition is -5%.

For `Nc1c(C(=O)NCc2ccco2)nnn1Cc1ccccc1`, the inhibition was -6.32%.

In the case of `Cc1ccc(N2C(N)=NC(N)=NC23CCCC3)c(C)c1`, the inhibition is -4.68%.

In the case of `CCCCc1ccc(NC(=O)COCC)cc1`, the inhibition is -2.63%.

Consider `Cc1ccc2nc(SC(C)C(=O)N3CCCC3)[nH]c2c1` (stereo not given), for which the inhibition is -0.92%.

For `CN(C)c1cccc(C(=O)OCC(=O)NCc2ccco2)c1`, the inhibition was -4.81%.

Take `CCN(CC)CCOC(=O)c1cccc(OC)c1`: the inhibition was -5.07%.

For the compound `COc1ccc(NC(=O)CCNC(=O)Cn2ccc3ccccc3c2=O)c(OC)c1`, the inhibition is -7.97%.

As for `COc1ccc(CCNc2oc(-c3ccccc3OC)nc2C#N)cc1`, the inhibition is -1.43%.

On to `Fc1ccc(-c2cnc[nH]2)cc1`, for which the inhibition was 1.32%.

Turning to `Cc1cc(NC(=O)CSc2nnc(C3CC3)n2C)no1`, the inhibition is -0.53%.
